# Test results from publication PMC7862700, “An all-to-all approach to the identification of sequence-specific readers for epigenetic DNA modifications on cytosine”.
# Columns and labels:
# Assay in all cases: DAPPL (digital affinity profiling via proximity ligation, sequencing); 10 mM Tris-HCl pH 7.5, 50 mM NaCl, 1 mM DTT, 4% glycerol, room temperature, 30 min; GST-TFs on glutathione beads, 16-mer random dsDNA library, 0.1% formaldehyde crosslink after washing; high values mean tight binding
# FEV = molecular target: T1, FEV (Homo sapiens, UniProt Q99581 1-238); settings: protein: recombinant; tags: N-terminal GST; dsDNA, one strand shown
# T1 sequence: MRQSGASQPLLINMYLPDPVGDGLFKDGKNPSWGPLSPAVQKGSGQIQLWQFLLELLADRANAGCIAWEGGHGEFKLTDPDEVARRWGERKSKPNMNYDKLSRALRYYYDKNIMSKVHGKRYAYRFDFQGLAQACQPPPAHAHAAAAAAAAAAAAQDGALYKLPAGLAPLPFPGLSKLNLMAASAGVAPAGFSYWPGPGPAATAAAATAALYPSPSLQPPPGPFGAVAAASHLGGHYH
# Outline: (§1)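 Binding signal is given per hexamer as its read frequency for a factor divided by its frequency in the tag-only sample. GST-fused human transcription factors were expressed in yeast, captured on glutathione beads, barcoded with DNA and pooled with that sample, then incubated with 200 nmole of a 16-mer random double-stranded DNA library in Tris/NaCl/DTT/glycerol buffer for 30 min at room temperature. The pools were then washed, crosslinked, proximity-ligated, amplified by PCR and sequenced on an Illumina NextSeq500.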
# ETV5 = ETV5 (Homo sapiens, UniProt P41161 1-510); settings: protein: recombinant; tags: N-terminal GST; dsDNA, one strand shown
# Outline: as §1
# HSF1 = HSF1 (Homo sapiens, UniProt Q00613 1-529); settings: protein: recombinant; tags: N-terminal GST; chain copies: 3; dsDNA, one strand shown
# Outline: as §1
# SPIC = molecular target: T2, SPIC (Homo sapiens, UniProt Q8N5J4 1-248); settings: protein: recombinant; tags: N-terminal GST; dsDNA, one strand shown
# T2 sequence: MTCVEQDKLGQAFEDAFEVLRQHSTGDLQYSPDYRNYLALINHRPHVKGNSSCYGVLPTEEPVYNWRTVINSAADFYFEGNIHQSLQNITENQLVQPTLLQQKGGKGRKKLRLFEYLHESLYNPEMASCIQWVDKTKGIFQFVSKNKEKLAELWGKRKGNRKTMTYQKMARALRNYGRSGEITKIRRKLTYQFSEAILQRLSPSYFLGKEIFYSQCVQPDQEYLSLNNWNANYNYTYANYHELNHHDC
# Outline: as §1
# ELF4 = ELF4 (Homo sapiens, UniProt Q99607 1-663); settings: protein: recombinant; tags: N-terminal GST; dsDNA, one strand shown
# Outline: as §1
# ELK4 = molecular target: T3, ELK4 (Homo sapiens, UniProt P28324-2 1-405); settings: protein: recombinant; tags: N-terminal GST; dsDNA, one strand shown
# T3 sequence: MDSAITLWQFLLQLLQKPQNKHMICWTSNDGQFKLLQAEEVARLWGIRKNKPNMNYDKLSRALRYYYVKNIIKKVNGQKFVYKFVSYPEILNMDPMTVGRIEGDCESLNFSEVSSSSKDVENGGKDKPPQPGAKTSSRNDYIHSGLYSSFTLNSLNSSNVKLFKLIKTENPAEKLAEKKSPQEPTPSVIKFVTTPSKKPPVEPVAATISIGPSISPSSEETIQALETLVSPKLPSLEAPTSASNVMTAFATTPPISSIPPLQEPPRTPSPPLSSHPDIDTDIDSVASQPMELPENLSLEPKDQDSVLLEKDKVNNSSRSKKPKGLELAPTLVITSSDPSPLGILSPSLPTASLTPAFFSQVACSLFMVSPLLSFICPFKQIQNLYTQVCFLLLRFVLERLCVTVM
# Outline: as §1
# ETV2 = molecular target: T4, ETV2 (Homo sapiens, UniProt O00321 1-342); settings: protein: recombinant; tags: N-terminal GST; dsDNA, one strand shown
# T4 sequence: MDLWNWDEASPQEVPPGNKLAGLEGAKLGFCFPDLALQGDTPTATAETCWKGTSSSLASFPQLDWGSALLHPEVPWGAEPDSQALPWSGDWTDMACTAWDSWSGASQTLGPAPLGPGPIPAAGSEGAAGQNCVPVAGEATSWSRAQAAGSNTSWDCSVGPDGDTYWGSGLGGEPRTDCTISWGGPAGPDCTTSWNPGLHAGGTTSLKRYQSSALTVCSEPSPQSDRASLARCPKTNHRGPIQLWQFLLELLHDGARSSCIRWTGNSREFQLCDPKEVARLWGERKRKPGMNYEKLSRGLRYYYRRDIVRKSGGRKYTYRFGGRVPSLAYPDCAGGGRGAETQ
# Outline: as §1
# ELF3 = molecular target: T5, ELF3 (Homo sapiens, UniProt P78545 1-371); settings: protein: recombinant; tags: N-terminal GST; dsDNA, one strand shown
# T5 sequence: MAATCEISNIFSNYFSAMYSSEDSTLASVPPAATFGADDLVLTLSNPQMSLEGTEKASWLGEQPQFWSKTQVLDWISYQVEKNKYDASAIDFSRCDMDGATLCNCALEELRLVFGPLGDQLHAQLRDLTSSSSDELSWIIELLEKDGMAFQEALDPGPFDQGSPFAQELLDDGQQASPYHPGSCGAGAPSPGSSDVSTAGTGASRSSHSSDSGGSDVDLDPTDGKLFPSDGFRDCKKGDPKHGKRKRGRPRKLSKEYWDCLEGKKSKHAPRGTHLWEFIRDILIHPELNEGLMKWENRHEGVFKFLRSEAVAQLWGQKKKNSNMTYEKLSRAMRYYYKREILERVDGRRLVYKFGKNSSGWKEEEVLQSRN
# Outline: as §1
# CRX = CRX (Homo sapiens, UniProt O43186 1-299); settings: protein: recombinant; tags: N-terminal GST; dsDNA, one strand shown
# Outline: as §1
# ETV1 = ETV1 (Homo sapiens, UniProt P50549 1-477); settings: protein: recombinant; tags: N-terminal GST; dsDNA, one strand shown
# Outline: as §1
# Chain of HSF1 (Q00613 whole entry): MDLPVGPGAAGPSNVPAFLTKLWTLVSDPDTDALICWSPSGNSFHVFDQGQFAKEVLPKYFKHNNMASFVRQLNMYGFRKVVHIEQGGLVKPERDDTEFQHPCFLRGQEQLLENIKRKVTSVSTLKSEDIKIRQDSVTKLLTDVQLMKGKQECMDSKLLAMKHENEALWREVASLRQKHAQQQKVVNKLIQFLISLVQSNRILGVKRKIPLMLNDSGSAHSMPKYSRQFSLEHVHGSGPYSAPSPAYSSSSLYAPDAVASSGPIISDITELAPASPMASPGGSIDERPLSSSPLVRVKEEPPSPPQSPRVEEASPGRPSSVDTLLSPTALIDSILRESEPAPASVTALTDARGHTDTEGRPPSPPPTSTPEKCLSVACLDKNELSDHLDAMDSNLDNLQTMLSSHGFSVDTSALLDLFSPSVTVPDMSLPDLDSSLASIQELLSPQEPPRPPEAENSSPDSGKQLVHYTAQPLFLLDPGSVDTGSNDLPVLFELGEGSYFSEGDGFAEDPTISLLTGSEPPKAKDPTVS
# Chain of ETV1 (P50549 whole entry): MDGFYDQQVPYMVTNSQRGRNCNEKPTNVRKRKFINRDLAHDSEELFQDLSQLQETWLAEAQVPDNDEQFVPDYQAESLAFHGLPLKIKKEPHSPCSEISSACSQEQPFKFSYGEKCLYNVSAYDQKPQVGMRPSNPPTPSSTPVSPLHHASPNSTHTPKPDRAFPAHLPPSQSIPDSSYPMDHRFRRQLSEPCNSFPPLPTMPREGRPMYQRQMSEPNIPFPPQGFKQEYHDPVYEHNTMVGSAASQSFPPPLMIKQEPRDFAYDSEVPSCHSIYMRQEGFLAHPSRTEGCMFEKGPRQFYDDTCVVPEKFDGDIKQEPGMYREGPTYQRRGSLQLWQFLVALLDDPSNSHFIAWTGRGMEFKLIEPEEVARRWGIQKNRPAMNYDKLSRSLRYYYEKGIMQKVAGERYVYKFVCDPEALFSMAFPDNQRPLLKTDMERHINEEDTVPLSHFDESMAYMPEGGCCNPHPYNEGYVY
# Chain of ETV5 (P41161 whole entry): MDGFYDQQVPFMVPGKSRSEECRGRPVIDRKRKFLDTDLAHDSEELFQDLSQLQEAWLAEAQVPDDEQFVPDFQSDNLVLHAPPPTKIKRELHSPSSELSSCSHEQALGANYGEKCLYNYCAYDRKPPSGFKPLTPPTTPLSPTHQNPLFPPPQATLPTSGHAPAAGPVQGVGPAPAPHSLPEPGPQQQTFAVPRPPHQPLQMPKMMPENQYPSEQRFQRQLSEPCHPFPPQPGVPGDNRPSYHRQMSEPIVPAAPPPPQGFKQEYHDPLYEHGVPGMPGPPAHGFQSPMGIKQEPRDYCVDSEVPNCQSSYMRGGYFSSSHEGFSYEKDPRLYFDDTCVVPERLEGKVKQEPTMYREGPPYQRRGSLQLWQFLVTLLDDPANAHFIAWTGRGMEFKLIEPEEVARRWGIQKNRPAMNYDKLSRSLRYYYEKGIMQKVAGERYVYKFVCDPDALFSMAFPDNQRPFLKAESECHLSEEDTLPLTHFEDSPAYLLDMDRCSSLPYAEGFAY
# Chain of ELF4 (Q99607 whole entry): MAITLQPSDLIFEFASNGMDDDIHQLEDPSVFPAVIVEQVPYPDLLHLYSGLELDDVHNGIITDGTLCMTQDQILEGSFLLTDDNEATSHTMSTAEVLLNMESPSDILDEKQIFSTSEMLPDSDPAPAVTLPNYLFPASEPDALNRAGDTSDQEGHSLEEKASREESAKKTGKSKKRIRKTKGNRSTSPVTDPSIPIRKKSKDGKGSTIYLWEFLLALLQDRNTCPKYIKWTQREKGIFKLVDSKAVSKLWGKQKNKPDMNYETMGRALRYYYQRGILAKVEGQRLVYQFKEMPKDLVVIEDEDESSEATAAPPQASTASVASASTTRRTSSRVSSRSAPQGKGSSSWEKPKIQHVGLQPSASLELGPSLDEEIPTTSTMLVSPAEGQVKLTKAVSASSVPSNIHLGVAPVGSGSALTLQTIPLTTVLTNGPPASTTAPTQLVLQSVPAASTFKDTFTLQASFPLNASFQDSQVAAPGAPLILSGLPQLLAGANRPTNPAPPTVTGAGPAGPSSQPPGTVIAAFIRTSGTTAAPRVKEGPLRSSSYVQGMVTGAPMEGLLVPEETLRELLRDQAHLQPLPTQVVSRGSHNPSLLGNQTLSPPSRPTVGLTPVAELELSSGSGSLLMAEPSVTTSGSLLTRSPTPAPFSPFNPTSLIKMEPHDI
# Chain of CRX (O43186 whole entry): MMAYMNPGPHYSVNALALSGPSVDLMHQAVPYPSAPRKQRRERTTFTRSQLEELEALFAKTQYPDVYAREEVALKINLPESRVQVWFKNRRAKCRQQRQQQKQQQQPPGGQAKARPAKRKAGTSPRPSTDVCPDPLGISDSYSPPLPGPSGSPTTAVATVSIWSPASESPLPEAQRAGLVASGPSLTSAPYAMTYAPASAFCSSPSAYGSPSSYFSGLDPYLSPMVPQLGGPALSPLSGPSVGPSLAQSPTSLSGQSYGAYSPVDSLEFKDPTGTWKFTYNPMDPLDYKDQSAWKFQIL
sequence,measurement,setting,value
GATGTA,binding signal,FEV,"1.4 fold enrichment (6-mer frequency, TF over GST control)"
same,binding signal,ETV5,"1.37 fold enrichment (6-mer frequency, TF over GST control)"
same,binding signal,HSF1,"1.01 fold enrichment (6-mer frequency, TF over GST control)"
same,binding signal,SPIC,"1.12 fold enrichment (6-mer frequency, TF over GST control)"
same,binding signal,ELF4,"1.33 fold enrichment (6-mer frequency, TF over GST control)"
same,binding signal,ELK4,"1.28 fold enrichment (6-mer frequency, TF over GST control)"
same,binding signal,ETV2,"1.18 fold enrichment (6-mer frequency, TF over GST control)"
same,binding signal,ELF3,"1.53 fold enrichment (6-mer frequency, TF over GST control)"
same,binding signal,CRX,"1.06 fold enrichment (6-mer frequency, TF over GST control)"
same,binding signal,ETV1,"1.33 fold enrichment (6-mer frequency, TF over GST control)"
